ROMK mod – modulators of human ROMK potassium channel; AID 1918; P48048; Tet-inducible ROMK, thallium flux fluorescence; actives lie on both sides; 130,000 compounds, 2% hits; B-score at 10 µM;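 active = signal ratio slope over the read window, or its plate-corrected B-score, at least 3 SD from the plate mean, either direction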;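 note: B-score of the F/F0 ratio slope over 7 to 12 s after thallium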
Target sequence (P48048 whole entry, looked up): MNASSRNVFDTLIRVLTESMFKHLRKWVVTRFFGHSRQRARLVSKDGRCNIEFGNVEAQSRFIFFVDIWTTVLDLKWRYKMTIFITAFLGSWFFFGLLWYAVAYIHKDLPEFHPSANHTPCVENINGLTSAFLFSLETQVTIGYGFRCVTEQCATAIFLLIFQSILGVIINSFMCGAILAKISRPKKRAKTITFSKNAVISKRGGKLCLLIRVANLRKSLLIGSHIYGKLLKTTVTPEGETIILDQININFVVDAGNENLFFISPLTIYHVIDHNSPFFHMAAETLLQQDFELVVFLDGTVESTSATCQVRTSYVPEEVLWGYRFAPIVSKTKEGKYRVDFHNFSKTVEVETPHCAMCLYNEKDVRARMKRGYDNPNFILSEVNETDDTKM
Lmaj promast – inhibitors of Leishmania major promastigote growth. Leishmania major promastigotes, resazurin fluorescence viability. AID 1063. inhibition, % at 10 µM. 200,000 compounds, 9% hits; in the data active = inhibition above about 50%;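 note: promastigotes grown with compound for 44 hours at 28 °C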
HCT116 bCat-KO – beta-catenin-lacking colon tumor cell growth suppression | HCT116 beta-catenin knockout viability, CellTiter-Glo, 60 h; hits give low values | viability, % at 10 µM | 140,000 compounds, 1.5% hits | AID 818;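 active = viability at or under a set limit, the compound median less 4 SD, cut at about 6% in these data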;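 note: 0% = Hyamine 1622 control at 20 µM and 100% = untreated cell control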
Insulin prom inh – TRM-6 insulin promoter activity inhibition. TRM-6 cells (human fetal islet line), insulin promoter-eGFP reporter, imaging; reporter expression induced with tamoxifen. inhibition, % at 2 µM. 130,000 compounds, 0.9% hits. AID 1273;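 active = inhibition above the mean plus 3 SD, with well images judged a real hit on visual review, cut at about 60% in these data, passing the limit was not always enough; inconclusive = inhibition over the cutoff but images rejected on review; inactive = inhibition not above the cutoff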
PTEN del growth – suppresses growth of cells with PTEN deletion; viability, % at 10 µM; 140,000 compounds, 1.2% hits; AID 827; HCT116 PTEN-null viability, CellTiter-Glo, 60 h; hits give low values;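 active = viability at or below a set limit, 4 SD under the median of all tested compounds, cut at about 3.7% in these data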;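 note: PTEN knockout HCT116 line with beta catenin targeted HCT116 as companion control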
p97 inhibitor – blocks human p97 ATPase activity | recombinant p97 ATPase, Kinase-Glo ATP luminescence, 3 h | inhibition, % at 8 µM | P55072 | AID 1481 | 220,000 compounds, 0.42% hits; in the data active = inhibition above about 15%;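 note: 0% = DMSO vehicle and 100% = wells lacking enzyme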
Lmaj promast 1uM – blocks Leishmania major promastigote growth at 1 uM, repeat screen; L. major promastigote growth, resazurin fluorescence, 48 h; shares compounds with Lmaj promast; 1,100 compounds, 13% hits; AID 1258; inhibition, % at 1 µM;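 active = inhibition above about 50% in both repeat tests, limit read from the data; inconclusive = one repeat under the set limit, the other over it; inactive = both repeats under the set limit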
* = called active by the depositor; ? = inconclusive; . = no result shown; ! = a repeat was not active. An excerpt weighted towards active compounds, which were near 10% of everything screened.

SMILES	ROMK mod	Lmaj promast	HCT116 bCat-KO	Insulin prom inh	PTEN del growth	p97 inhibitor	Lmaj promast 1uM
Cc1ccc(Cn2c([N+](=O)[O-])cnc2C)cc1	0.37	-7	94	-10	100	-5	.
O=C(c1sc2ccccc2c1Cl)N(Cc1ccccc1Cl)C1CCS(=O)(=O)C1 (centres undefined)	.	100*	79	9	73	10	-2
C=CCN(CC=C)C(=O)C(=O)c1cc(C)n(-c2ccc([N+](=O)[O-])cc2)c1C	.	98*	69	0	75	-3	-7
CC(=O)Oc1ccc2ccccc2c1C(NC(=O)Cc1ccccc1)c1ccccc1Cl (centres undefined)	-0.3	55*	3.9*	-46	1.4*	3	-23
OCCN1CCN(C(=S)c2ccc(Cl)cc2)CC1	.	47	103	40	99	6	.
CCC(CC)NCC(O)COc1ccc(Br)cc1 (centres undefined)	-1	66*	.	.	.	0	6
Cc1ccc(NC(=S)N(CCN2CCCCC2)Cc2ccco2)cc1Cl	-0.15	34	.	.	.	-1	.
Cc1ccc(C(=O)C(C)OC(=O)c2ccccc2[N+](=O)[O-])cc1 (centres undefined)	-0.036	21	79	-6	93	-7	.
COc1cc(OC)cc(C(=O)OCC(=O)NCc2ccc3c(c2)OCO3)c1	-0.14	-2	.	.	.	0	.
Cc1cccc2c(CC(=O)O)noc12	-0.29	79*	97	19	100	6	-3
O=C(CN1CCN(Cc2ccccc2)CC1)c1ccc(Br)cc1	-1.8	82*	102	30	96	8	9
COc1ccccc1CNc1nc2ccccc2n1CCN1CCCCC1	-1.7	61*	24	.	25	1	9
Cn1c(CSCc2ccc(F)cc2)nnc1SCC(=O)Nc1cccc(C(=O)O)c1	.	.	.	.	.	6	.
CCCc1nc2ccc(NC(=O)c3cccs3)cc2c(=O)n1Cc1ccc(Cl)cc1	.	72*	71	21	55	7	-7
Clc1ccc(OCCOCCOc2cccc3cccnc23)c(Br)c1	1.3	-5	53	-10	57	-2	.
COc1cccc(NC(=O)C(=O)N/N=C/c2cc(C)n(-c3ccc(Cl)c(Cl)c3)c2C)c1	0.87	-2	48	3	52	-4	.
Cc1ccccc1NC1=C/C(=N\S(=O)(=O)c2cccs2)c2ccccc2C1=O	-1.2	100*	1.5*	-35	1.9*	11	97*
Clc1ccc(Nc2ccc(-n3ccnc3)nn2)cc1Cl	.	51*	21	.	26	-3	-3
N=c1n(CCCOc2ccccc2Cl)c2ccccc2n1CC(N)=O	-1.5	.	.	.	.	8	.
CCOC(=O)CSc1nc2cc(C)ccc2cc1C#N	0.73	7	62	?	47	-4	.
Cc1ccc([N+](=O)[O-])cc1N=Nc1c(-c2ccc([N+](=O)[O-])cc2)[nH]n(C(N)=S)c1=O	-0.065	88*	.	.	.	2	-5
Cn1c([N+](=O)[O-])cnc1N1CCN(c2nncs2)C1=O	.	.	.	.	.	9	.
Cc1nc2c(-c3ccc(Cl)cc3)c(C)[nH]n2c(=O)c1Cc1ccccc1	-0.3	99*	.	.	.	0	-6
CNCCCC1c2ccccc2C=Cc2ccccc21	.	56*	68	-9	59	-1	-9
O=C(c1cccc(C(F)(F)F)c1)N1CCC(O)(CS(=O)(=O)Cc2ccccc2)CC1	.	-3	95	-10	98	2	.
SMILES	ROMK mod	Lmaj promast	HCT116 bCat-KO	Insulin prom inh	PTEN del growth	p97 inhibitor	Lmaj promast 1uM
COC(=O)N/N=C/c1ccc(Oc2ccccc2)cc1	-0.016	8	.	.	.	-4	.
COc1cc(-c2c(C#N)c(N)nc(SCc3ccncc3)c2C#N)cc(OC)c1OC	-1.2	98*	15	.	8	4	61*
CCCCNC(=O)Nc1ncn[nH]1	.	.	.	.	.	6	.
COc1ccc(-n2c(SCC(=O)N/N=C(\C)c3cccnc3)nc3ccccc3c2=O)cc1	1.6	.	.	.	.	5	.
Cc1noc2ncnc(Sc3ccc(Br)cc3)c12	-0.85	67*	.	.	.	-3	32
COc1ccc(S(=O)(=O)N(CCc2ccccc2)CC(N)=O)cc1	0.28	-5	.	.	.	-3	.
Cc1ccc2nc(Cl)c3nnnn3c2c1	-2.3	100*	.	-147	.	6	93*
Cc1nn(-c2cccc(C(F)(F)F)c2)c(Cl)c1/C=N/Nc1cccc(C(=O)O)c1	-0.097	90*	83	15	92	3	-8
CSc1cccc(NC(=O)CN(C)S(=O)(=O)c2ccc(C)cc2)c1	.	17	93	11	87	4	.
Cc1nn2c(=O)nc3sc4c(c3c2[nH]c1=O)CCCC4	-0.2	-5	.	-344	.	2	.
COc1ccc(CN2CCN(CCc3ccccc3)C(CCO)C2)cc1Cn1cncn1 (centres undefined)	0.38	40	.	.	.	-7	.
Cc1cccc(-c2noc(CN(C(=O)/C=C/c3ccccc3Cl)C(C)C)n2)c1	-0.67	-3	91	-33	90	-9	.
COC(=O)CS(=O)(=O)c1nnc([C@H](Cc2ccccc2)NC(=O)OC(C)(C)C)o1	.	101*	98	70*	91	6	0
COC(=O)c1ccc(S(=O)(=O)NCCSc2nnc3c4ccccc4n(C)c3n2)cc1	-0.046	-2	81	.	80	1	.
COc1ccc(CN(C(=S)Nc2ccccc2)C2CC(=O)N(c3ccc(Cl)cc3)C2=O)cc1 (centres undefined)	1.2	99*	71	.	70	-1	2
Cc1ccccc1CC1(CO)CCCN(C(=O)CCC(=O)c2ccccc2)C1 (centres undefined)	-1	4	.	.	.	-4	.
Cc1nn(-c2ccccc2)c(N)c1Sc1cccc([N+](=O)[O-])c1	.	52*	73	24	71	-1	14
O=S(=O)(c1ccc(-c2csc(-c3cccnc3)n2)cc1)N1CCCCC1	0.94	78*	90	60	99	1	39
CCc1ccc2[nH]c(=O)c(CN(CCCN3CCOCC3)C(=O)Nc3ccc(Cl)cc3)cc2c1	.	79*	21	.	21	1	-21
FC(F)(F)c1nc(-c2ccncc2)ncc1-c1nnnn1-c1ccccc1	0.063	61*	75	.	74	0	11
COc1ccc(/C=C/C(=O)Nc2c(C(=O)O)[nH]c3ccccc23)cc1OC	.	.	.	.	.	4	.
COC(=O)CSc1nc(-c2ccccc2)nc2ccccc12	0.06	-6	.	5	.	1	.
CCc1ccc(N2CC(O)(c3cccs3)[N+]3=C2SCCC3)cc1 (centres undefined)	-1.4	72*	.	17	.	-4	4
O=C(/C=C/c1cccs1)N1CCCCC1	0.00087	5	.	.	.	6	.

Assay outcomes from PubChem.
